Laboratory results taken from PubChem BioAssay (NCATS).
“And” between values parts separate entries of the source, which are not always exact repeats. Equal values may be shown once. Records with an inconclusive call do not appear. Unmarked numbers belong to inactive results. The source made the active and inactive calls. The call rests on the fitted dose curve; in most records, active means well fitted inhibition curve with a large enough effect; inconclusive means small, poorly fitted or top-dose-only effect; inactive means flat fitted curve, though single readings scatter. Where a SMILES comes first, the peptide text is derived from it. Bridges are numbered along the chain shown (N, C = ends). [ ]: non-standard residue; d: D form. The star is where a group is joined. X2 = CC[C@H](C)CCCCC(=O)*; Dab = NCC[C@H](N)C(=O)O

test system: KB-3-1; test: Cytotoxic Profiling of Annotated Libraries Using Quantitative High-Throughput Screening (AID 1296008); settings: Five cell lines viability, CellTiter-Glo ATP luminescence, 48-72 h; max response: active compounds read low; further: nearly all actives have a fitted effect of over 60% in size
How it was run: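 Cytotoxicity was measured as CellTiter-Glo ATP luminescence, read after 10 min at room temperature. Compound treatment of the cells lasted 48 or 72 hr at 37 degrees Celsius in a qHTS format.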
On the % scale 0 is the no-effect control and ±100 the full control effect; potency means the concentration at half of the fitted maximal effect.

SMILES	max response	Potency
O=C1O[C@@H]2[C@@H](O)[C@H](O)O[C@@H]2[C@H]1O	-9.13%	
CO[C@@H]1[C@@H](O[C@@H]2O[C@H](C)[C@@H](O[C@H]3C[C@@](C)(O)[C@@H](OC(=O)CC(C)C)[C@H](C)O3)[C@H](N(C)C)[C@H]2O)[C@@H](CC=O)C[C@@H](C)[C@@H](O)/C=C/C=C/C[C@@H](C)OC(=O)C[C@H]1O	-0.235%	
C[C@H](CSC(=O)c1ccccc1)C(=O)N1C[C@@H](Sc2ccccc2)C[C@H]1C(=O)O	-1.05%	
CC(=O)S[C@@H]1CC2=CC(=O)CC[C@]2(C)[C@H]2CC[C@@]3(C)[C@@H](CC[C@@]34CCC(=O)O4)[C@H]12	-24%	
CC1=C(C(=O)OCCN(Cc2ccccc2)c2ccccc2)C(c2cccc([N+](=O)[O-])c2)C(P2(=O)OCC(C)(C)CO2)=C(C)N1 (stereo not given)	26.8%	
C[C@H]1C[C@H]2[C@@H]3CCC4=CC(=O)C=C[C@]4(C)[C@@]3(F)[C@@H](O)C[C@]2(C)[C@@]1(O)C(=O)CCl	-8.19%	
CCCCCCCCCCCCCCCC(=O)OC/C=C(C)/C=C/C=C(C)/C=C/C1=C(C)CCCC1(C)C	-13.6%	
CCC(CN)CC(C)CCNCC(O)CNCC(C)CC(CC)CN (stereo not given)	-5.63%	
O=C[C@H](O)[C@@H](O)[C@H](O)[C@H](O)CO	-5.79%	
C/C=C1\NC(=O)[C@H]2CSSCC/C=C/[C@H](CC(=O)N[C@H](C(C)C)C(=O)N2)OC(=O)C(C(C)C)NC1=O (stereo not given in full)		0.0092 µM (active)
Cc1ccccc1CNc1ncnc2c1ncn2[C@@H]1O[C@H](CO)[C@@H](O)[C@H]1O	-19%	
CC#CCC(C)[C@H](O)/C=C/[C@@H]1[C@H]2c3cccc(CCCC(=O)O)c3O[C@H]2C[C@H]1O (stereo not given in full)	-28.3%	
CCCC1([C@H](O)C/C=C/[C@H]2[C@H](O)CC(=O)[C@@H]2CCCCCCC(=O)OC)CCC1	-18.2%	
CCN(CC)c1ccc(N=Nc2ccc(S(=O)(=O)N(C)C)cc2)c(S(=O)(=O)NCC[n+]2ccccc2)c1	-15.2%	
Cc1c(O)cc2c(c1C)O[C@](C)(CCC[C@H](C)CCC[C@H](C)CCCC(C)C)CC2	-6.57%	
CC(=O)O[C@H]1C[C@@H]2CC[C@@H]3[C@H](CC[C@@]4(C)[C@H]3C[C@H](N3CC[N+](C)(C)CC3)[C@@H]4OC(C)=O)[C@@]2(C)C[C@@H]1N1CC[N+](C)(C)CC1	-0.194%	
O=P(O)(O)OC(Cn1cncn1)(Cn1cncn1)c1ccc(F)cc1F	-21.6%	
Nc1ncnc(Nc2ccc(Cl)cc2)n1	-7.22%	
COC(C)=O	-9.47%	
CCC(C)C(C(=O)OCC[N+](C)(CC)CC)c1ccccc1 (stereo not given)	-5.4%	

SMILES	max response	Potency
COc1ccc(C(=O)Nc2ccccc2CCC2CCCCN2C)cc1 (stereo not given)	-11.1%	
CCCC(=O)N1CCCN(c2nc(N)c3cc(OC)c(OC)cc3n2)CC1	-12.4%	
CCCCCCCCCCCCCCCCCC(=O)[O][Al]	-8.23%	
CN(C)Cc1ccccc1	-10.5%	
CCCCCCCC/C=C\CCCCCCCC(=O)OC[C@@H](O)[C@H]1OC[C@H](O)[C@H]1O	-11.7%	
Cc1cc(-n2c(=O)[nH]c(=O)n(C)c2=O)ccc1Oc1ccc(S(=O)(=O)C(F)(F)F)cc1	28.3%	
COCC1=C(C(=O)OC(C)OC(=O)OC(C)C)N2C(=O)[C@@H](NC(=O)/C(=N\OC)c3csc(N)n3)[C@H]2SC1 (stereo not given in full)	-19.8% and -4.94%	
CCC(C)[C@H]1O[C@]2(C=C[C@@H]1C)C[C@@H]1C[C@@H](C/C=C(\C)[C@@H](O[C@H]3C[C@H](OC)[C@@H](O[C@H]4C[C@H](OC)[C@H](NC(C)=O)[C@H](C)O4)[C@H](C)O3)[C@@H](C)/C=C/C=C3\CO[C@@H]4[C@H](O)C(C)=C[C@@H](C(=O)O1)[C@]34O)O2 (stereo not given in full)		9.2 µM (active)
O=C(Cn1cnnn1)N[C@@H]1C(=O)N2C(C(=O)O)=C(CSc3nncs3)CS[C@H]12	-22.7% and -13.7%	
CCCN(CC)C(CC)C(=O)Nc1c(C)cccc1C (stereo not given)	-6.86%	
CCN1CCCC1CNC(=O)c1cc(S(=O)(=O)CC)ccc1OC (stereo not given)	-13.4% and -13.1%	
COc1cc(C[C@@H]2NCCc3cc(O)c(O)cc32)cc(OC)c1OC	-8.11%	
CC(=O)N[C@@H](C=O)[C@H](O)[C@H](O)[C@@H](O)CO	5.53% and 4.97%	
C=Cc1ccccc1	-0.236%	
CC[C@H](C)CCCCC(=O)N[C@@H](CCN)C(=O)N[C@H](C(=O)N[C@@H](CCN)C(=O)N[C@H]1CCNC(=O)[C@H]([C@@H](C)O)NC(=O)[C@H](CCN)NC(=O)[C@H](CCN)NC(=O)[C@H](CC(C)C)NC(=O)[C@@H](CC(C)C)NC(=O)[C@H](CCN)NC1=O)[C@@H](C)O (X2-[Dab]T[Dab][Dab][Dab][dL]L[Dab][Dab]T; lactam 4-C)	-11.4%	
C[C@]12CC[C@@H]3c4ccc(OS(=O)(=O)O)cc4CC[C@H]3[C@@H]1CCC2=O	3.98%	
CCN(CC)CCOC(=O)c1ccc(N)cc1Cl	1.25%	
CN1CCN(CCCN2c3ccccc3Sc3ccccc32)CC1	-4.85%	
CON=C1C[C@]2(C[C@@H]3C[C@@H](C/C=C(\C)C[C@@H](C)/C=C/C=C4\CO[C@@H]5[C@H](O)C(C)=C[C@@H](C(=O)O3)[C@]45O)O2)O[C@H](/C(C)=C/C(C)C)[C@H]1C		20.6 µM (active)
c1ccc2c(CCC3CCNCC3)c[nH]c2c1	-10.3%	
